# Experiments:
# Assay in all cases: DAPPL (digital affinity profiling via proximity ligation, sequencing); 10 mM Tris-HCl pH 7.5, 50 mM NaCl, 1 mM DTT, 4% glycerol, room temperature, 30 min; GST-TFs on glutathione beads, 16-mer random dsDNA library, 0.1% formaldehyde crosslink after washing; high values mean tight binding
# FLI1 = biological target: T1, FLI1 (Homo sapiens, UniProt Q01543 1-452); conditions: protein: recombinant; tags: N-terminal GST; dsDNA, one strand shown
# T1 sequence: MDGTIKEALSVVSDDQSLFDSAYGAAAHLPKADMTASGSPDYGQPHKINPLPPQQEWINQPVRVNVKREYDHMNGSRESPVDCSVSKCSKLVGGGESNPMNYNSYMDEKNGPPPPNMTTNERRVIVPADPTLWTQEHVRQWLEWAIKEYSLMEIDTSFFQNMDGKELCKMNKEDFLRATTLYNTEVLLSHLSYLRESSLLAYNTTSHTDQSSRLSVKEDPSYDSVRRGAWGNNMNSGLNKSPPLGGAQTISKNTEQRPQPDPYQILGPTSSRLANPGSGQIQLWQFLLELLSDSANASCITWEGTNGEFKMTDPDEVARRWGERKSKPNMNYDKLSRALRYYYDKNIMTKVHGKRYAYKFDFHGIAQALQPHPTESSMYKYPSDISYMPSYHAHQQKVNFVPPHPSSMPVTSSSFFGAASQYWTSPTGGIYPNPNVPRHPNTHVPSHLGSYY
# Outline: (§1)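 Binding signal is defined as a hexamer's read frequency for one factor over its frequency for the tag-only sample. To obtain reads, GST-fused human transcription factors were expressed in yeast, captured on glutathione beads, barcoded with DNA and pooled with that sample. Pools met 200 nmole of a 16-mer random double-stranded DNA library in Tris/NaCl/DTT/glycerol buffer for 30 min at room temperature before washing, 0.1% formaldehyde crosslinking, proximity ligation (BsaI/T4 ligase, 1 h, 37 °C), PCR and Illumina NextSeq500 sequencing.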
# ELK1 = biological target: T2, ELK1 (Homo sapiens, UniProt P19419 1-428); conditions: protein: recombinant; tags: N-terminal GST; dsDNA, one strand shown
# T2 sequence: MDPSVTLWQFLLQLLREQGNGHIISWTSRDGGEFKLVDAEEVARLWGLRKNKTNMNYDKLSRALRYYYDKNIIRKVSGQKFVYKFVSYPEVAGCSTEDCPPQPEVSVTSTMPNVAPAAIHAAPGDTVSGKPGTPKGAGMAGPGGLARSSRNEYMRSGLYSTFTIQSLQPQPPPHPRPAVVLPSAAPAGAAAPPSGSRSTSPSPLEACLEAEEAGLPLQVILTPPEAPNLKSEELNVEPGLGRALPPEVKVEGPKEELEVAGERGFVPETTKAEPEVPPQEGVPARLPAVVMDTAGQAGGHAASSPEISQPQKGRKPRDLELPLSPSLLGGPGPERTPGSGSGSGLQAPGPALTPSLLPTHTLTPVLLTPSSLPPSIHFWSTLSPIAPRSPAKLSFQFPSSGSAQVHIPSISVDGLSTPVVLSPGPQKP
# Outline: as §1
# GABPA = biological target: T3, GABPA (Homo sapiens, UniProt Q06546 1-454); conditions: protein: recombinant; tags: N-terminal GST; dsDNA, one strand shown
# T3 sequence: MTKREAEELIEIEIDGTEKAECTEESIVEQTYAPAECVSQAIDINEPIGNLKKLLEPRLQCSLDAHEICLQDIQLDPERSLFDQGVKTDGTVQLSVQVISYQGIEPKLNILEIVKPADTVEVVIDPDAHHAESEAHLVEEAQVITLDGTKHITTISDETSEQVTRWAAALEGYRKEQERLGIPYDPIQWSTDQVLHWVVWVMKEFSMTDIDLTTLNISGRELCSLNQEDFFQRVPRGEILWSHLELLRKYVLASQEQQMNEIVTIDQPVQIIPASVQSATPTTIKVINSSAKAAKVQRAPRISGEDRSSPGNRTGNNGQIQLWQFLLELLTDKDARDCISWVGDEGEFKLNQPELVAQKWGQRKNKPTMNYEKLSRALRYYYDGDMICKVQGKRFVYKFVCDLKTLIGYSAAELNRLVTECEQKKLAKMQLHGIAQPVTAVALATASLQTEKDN
# Outline: as §1
# ERG = biological target: T4, ERG (Homo sapiens, UniProt P11308 1-479); conditions: protein: recombinant; tags: N-terminal GST; dsDNA, one strand shown
# T4 sequence: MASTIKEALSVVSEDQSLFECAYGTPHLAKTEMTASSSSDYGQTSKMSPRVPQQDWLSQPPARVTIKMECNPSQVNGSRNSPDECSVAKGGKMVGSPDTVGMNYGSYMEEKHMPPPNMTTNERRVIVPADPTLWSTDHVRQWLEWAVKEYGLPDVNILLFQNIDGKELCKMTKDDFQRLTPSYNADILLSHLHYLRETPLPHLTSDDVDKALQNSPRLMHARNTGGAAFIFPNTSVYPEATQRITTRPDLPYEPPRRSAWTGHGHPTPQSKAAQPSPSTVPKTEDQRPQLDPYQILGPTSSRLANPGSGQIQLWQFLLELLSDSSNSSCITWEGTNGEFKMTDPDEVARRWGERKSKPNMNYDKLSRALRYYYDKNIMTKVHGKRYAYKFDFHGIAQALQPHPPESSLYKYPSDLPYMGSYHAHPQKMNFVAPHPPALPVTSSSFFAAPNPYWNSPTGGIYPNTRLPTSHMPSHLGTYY
# Outline: as §1
# ELF1 = ELF1 (Homo sapiens, UniProt P32519 1-619); conditions: protein: recombinant; tags: N-terminal GST; dsDNA, one strand shown
# Outline: as §1
# EHF = biological target: T5, EHF (Homo sapiens, UniProt Q9NZC4 1-300); conditions: protein: recombinant; tags: N-terminal GST; dsDNA, one strand shown
# T5 sequence: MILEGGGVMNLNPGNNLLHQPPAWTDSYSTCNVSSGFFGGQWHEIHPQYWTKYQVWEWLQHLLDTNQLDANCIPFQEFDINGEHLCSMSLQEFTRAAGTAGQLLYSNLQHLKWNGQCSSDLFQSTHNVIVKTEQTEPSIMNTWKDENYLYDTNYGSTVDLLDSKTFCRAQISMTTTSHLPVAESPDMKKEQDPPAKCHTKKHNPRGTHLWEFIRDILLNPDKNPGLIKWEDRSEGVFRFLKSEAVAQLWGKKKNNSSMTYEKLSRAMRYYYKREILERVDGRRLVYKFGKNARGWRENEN
# Outline: as §1
# SPIB = SPIB (Homo sapiens, UniProt Q01892 1-262); conditions: protein: recombinant; tags: N-terminal GST; dsDNA, one strand shown
# Outline: as §1
# ELK3 = biological target: T6, ELK3 (Homo sapiens, UniProt P41970 1-407); conditions: protein: recombinant; tags: N-terminal GST; dsDNA, one strand shown
# T6 sequence: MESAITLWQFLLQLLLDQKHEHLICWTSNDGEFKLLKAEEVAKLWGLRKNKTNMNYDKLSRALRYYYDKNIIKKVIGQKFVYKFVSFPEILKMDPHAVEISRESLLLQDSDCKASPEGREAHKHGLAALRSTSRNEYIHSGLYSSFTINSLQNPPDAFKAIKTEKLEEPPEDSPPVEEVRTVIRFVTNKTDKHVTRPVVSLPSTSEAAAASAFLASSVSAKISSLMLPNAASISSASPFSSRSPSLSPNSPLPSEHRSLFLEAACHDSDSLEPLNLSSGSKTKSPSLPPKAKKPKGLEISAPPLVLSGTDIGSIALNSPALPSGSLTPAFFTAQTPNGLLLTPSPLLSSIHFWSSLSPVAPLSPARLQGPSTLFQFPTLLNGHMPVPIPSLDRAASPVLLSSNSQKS
# Outline: as §1
# FEV = biological target: T7, FEV (Homo sapiens, UniProt Q99581 1-238); conditions: protein: recombinant; tags: N-terminal GST; dsDNA, one strand shown
# T7 sequence: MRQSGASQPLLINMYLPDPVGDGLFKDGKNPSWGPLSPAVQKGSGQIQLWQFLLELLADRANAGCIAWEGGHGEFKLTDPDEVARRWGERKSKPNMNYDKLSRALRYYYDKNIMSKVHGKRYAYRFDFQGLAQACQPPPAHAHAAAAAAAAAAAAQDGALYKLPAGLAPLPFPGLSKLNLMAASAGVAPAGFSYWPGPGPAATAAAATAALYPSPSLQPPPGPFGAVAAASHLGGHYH
# Outline: as §1
# ETV5 = ETV5 (Homo sapiens, UniProt P41161 1-510); conditions: protein: recombinant; tags: N-terminal GST; dsDNA, one strand shown
# Outline: as §1
# HSF1 = HSF1 (Homo sapiens, UniProt Q00613 1-529); conditions: protein: recombinant; tags: N-terminal GST; chain copies: 3; dsDNA, one strand shown
# Outline: as §1
# SPIC = biological target: T8, SPIC (Homo sapiens, UniProt Q8N5J4 1-248); conditions: protein: recombinant; tags: N-terminal GST; dsDNA, one strand shown
# T8 sequence: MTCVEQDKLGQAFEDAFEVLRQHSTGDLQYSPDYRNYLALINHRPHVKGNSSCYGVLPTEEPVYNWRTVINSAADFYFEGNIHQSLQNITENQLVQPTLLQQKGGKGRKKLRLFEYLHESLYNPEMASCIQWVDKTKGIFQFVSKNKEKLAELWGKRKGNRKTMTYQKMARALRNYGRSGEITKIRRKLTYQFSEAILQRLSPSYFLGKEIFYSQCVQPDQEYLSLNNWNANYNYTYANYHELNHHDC
# Outline: as §1
# ELF4 = ELF4 (Homo sapiens, UniProt Q99607 1-663); conditions: protein: recombinant; tags: N-terminal GST; dsDNA, one strand shown
# Outline: as §1
# ELK4 = biological target: T9, ELK4 (Homo sapiens, UniProt P28324-2 1-405); conditions: protein: recombinant; tags: N-terminal GST; dsDNA, one strand shown
# T9 sequence: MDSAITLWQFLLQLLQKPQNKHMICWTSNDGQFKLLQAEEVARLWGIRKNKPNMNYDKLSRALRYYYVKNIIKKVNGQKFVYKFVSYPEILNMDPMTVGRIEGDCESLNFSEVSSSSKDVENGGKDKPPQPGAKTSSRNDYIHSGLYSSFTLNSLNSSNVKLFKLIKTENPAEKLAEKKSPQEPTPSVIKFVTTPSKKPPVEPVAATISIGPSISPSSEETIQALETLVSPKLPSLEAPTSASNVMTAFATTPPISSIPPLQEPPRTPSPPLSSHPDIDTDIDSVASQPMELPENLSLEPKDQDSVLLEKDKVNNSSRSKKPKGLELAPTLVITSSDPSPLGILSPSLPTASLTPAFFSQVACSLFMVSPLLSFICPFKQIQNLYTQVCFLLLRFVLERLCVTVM
# Outline: as §1
# ETV2 = biological target: T10, ETV2 (Homo sapiens, UniProt O00321 1-342); conditions: protein: recombinant; tags: N-terminal GST; dsDNA, one strand shown
# T10 sequence: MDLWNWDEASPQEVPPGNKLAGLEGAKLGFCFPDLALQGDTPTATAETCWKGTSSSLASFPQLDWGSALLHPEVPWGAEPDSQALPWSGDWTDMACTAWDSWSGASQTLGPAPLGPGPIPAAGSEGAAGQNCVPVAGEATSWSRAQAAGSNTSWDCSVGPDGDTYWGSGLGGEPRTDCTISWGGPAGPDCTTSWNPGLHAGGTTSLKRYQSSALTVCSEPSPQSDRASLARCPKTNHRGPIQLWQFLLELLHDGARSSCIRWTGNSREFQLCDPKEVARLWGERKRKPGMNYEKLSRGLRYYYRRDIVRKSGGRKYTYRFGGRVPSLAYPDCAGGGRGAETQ
# Outline: as §1
# ELF3 = biological target: T11, ELF3 (Homo sapiens, UniProt P78545 1-371); conditions: protein: recombinant; tags: N-terminal GST; dsDNA, one strand shown
# T11 sequence: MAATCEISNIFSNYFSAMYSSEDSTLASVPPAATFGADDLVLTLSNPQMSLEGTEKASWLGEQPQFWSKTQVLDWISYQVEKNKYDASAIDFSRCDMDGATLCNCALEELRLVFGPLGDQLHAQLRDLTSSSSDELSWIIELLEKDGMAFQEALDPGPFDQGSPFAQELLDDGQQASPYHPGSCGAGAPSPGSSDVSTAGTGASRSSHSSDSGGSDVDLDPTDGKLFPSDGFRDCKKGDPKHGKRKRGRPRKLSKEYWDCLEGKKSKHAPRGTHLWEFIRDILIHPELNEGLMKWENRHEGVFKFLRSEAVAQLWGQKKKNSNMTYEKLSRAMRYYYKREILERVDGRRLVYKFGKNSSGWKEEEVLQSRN
# Outline: as §1
# ETV1 = ETV1 (Homo sapiens, UniProt P50549 1-477); conditions: protein: recombinant; tags: N-terminal GST; dsDNA, one strand shown
# Outline: as §1
# Sequence of SPIB (Q01892 whole entry): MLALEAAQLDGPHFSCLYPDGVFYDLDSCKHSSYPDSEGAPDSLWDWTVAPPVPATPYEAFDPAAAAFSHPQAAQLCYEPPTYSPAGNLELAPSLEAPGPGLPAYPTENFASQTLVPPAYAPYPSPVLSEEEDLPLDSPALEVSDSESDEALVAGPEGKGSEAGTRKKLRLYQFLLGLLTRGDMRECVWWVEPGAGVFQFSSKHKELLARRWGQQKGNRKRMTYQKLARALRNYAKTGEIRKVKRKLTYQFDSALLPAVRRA
# Sequence of HSF1 (Q00613 whole entry): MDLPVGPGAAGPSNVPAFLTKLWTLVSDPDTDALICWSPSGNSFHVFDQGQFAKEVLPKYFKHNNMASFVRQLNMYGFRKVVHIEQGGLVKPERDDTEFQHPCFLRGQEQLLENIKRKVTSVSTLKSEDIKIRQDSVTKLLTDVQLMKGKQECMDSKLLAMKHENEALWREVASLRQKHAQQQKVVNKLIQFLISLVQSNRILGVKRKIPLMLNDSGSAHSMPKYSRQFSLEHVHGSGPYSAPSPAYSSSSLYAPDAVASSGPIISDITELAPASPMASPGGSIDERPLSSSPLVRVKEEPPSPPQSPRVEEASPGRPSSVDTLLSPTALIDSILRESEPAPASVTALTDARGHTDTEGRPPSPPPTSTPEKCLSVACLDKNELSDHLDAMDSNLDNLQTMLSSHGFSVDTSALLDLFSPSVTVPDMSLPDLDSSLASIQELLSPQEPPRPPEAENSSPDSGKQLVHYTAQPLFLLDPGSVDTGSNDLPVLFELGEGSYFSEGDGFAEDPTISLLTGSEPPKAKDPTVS
# Sequence of ETV1 (P50549 whole entry): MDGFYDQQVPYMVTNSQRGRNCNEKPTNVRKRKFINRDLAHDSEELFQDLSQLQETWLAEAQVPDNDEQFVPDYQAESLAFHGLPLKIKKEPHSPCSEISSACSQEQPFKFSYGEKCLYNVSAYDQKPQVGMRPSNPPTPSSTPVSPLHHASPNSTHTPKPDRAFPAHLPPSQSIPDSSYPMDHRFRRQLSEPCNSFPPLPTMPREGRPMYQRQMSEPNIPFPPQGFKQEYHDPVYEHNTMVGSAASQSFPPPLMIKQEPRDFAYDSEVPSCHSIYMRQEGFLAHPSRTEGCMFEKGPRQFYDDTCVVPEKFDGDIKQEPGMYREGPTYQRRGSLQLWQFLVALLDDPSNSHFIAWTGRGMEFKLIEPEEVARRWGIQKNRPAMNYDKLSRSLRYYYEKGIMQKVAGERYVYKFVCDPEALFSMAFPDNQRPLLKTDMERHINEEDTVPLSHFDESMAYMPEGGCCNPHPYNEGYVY
# Sequence of ELF1 (P32519 whole entry): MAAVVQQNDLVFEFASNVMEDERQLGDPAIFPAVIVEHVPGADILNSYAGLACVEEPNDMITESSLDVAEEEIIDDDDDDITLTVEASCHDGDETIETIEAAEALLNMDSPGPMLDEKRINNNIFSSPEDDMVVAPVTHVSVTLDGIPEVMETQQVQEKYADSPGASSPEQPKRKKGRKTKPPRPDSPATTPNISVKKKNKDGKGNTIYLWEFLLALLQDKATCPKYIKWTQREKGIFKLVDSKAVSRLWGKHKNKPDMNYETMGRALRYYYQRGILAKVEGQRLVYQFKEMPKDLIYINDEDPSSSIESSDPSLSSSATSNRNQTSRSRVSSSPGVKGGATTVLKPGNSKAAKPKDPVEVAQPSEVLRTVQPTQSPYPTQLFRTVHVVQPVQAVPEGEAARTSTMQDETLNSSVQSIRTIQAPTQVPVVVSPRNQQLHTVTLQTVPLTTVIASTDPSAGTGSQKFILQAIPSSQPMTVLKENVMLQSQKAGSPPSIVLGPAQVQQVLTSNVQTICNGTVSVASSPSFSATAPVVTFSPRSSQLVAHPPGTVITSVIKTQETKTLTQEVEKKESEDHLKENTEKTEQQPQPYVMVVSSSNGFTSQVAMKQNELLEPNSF
# Sequence of ELF4 (Q99607 whole entry): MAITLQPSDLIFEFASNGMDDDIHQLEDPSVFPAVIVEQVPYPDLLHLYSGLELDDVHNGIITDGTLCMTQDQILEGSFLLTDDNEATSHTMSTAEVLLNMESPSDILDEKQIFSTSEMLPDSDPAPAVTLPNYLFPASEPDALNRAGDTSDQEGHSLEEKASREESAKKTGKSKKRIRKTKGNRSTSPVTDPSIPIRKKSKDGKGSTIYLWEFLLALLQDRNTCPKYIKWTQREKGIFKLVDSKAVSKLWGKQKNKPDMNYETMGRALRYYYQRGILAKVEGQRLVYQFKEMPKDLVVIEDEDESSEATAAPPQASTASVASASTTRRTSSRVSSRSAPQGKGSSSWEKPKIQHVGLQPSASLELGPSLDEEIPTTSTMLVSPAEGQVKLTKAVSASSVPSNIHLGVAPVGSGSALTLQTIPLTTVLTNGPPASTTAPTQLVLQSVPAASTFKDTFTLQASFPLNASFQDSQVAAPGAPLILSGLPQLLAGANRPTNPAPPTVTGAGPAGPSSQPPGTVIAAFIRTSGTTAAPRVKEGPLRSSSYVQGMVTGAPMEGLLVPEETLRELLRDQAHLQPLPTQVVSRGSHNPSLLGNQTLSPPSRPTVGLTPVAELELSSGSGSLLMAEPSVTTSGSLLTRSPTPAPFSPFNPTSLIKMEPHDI
# Sequence of ETV5 (P41161 whole entry): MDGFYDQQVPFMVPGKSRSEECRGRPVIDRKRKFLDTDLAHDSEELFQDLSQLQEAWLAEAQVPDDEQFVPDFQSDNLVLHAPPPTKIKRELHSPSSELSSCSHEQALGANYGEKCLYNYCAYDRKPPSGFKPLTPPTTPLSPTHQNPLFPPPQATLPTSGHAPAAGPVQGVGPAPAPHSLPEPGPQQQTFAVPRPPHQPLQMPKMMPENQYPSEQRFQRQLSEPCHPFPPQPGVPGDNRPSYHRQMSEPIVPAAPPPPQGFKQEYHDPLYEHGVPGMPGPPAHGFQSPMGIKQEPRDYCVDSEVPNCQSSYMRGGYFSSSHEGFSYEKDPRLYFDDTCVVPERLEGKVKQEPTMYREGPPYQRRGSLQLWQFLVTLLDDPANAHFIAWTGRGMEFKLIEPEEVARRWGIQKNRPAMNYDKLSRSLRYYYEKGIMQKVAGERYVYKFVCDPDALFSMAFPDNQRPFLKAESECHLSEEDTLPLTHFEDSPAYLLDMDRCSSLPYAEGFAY
sequence,measurement,setting,value
GATGGT,binding signal,FLI1,"1.25 fold enrichment (6-mer frequency, TF over GST control)"
same,binding signal,ELK1,"1.16 fold enrichment (6-mer frequency, TF over GST control)"
same,binding signal,GABPA,"1.16 fold enrichment (6-mer frequency, TF over GST control)"
same,binding signal,ERG,"1.23 fold enrichment (6-mer frequency, TF over GST control)"
same,binding signal,ELF1,"1.14 fold enrichment (6-mer frequency, TF over GST control)"
same,binding signal,EHF,"1.06 fold enrichment (6-mer frequency, TF over GST control)"
same,binding signal,SPIB,"1.19 fold enrichment (6-mer frequency, TF over GST control)"
same,binding signal,ELK3,"1.17 fold enrichment (6-mer frequency, TF over GST control)"
same,binding signal,FEV,"1.07 fold enrichment (6-mer frequency, TF over GST control)"
same,binding signal,ETV5,"1.16 fold enrichment (6-mer frequency, TF over GST control)"
same,binding signal,HSF1,"1.02 fold enrichment (6-mer frequency, TF over GST control)"
same,binding signal,SPIC,"1.19 fold enrichment (6-mer frequency, TF over GST control)"
same,binding signal,ELF4,"1.11 fold enrichment (6-mer frequency, TF over GST control)"
same,binding signal,ELK4,"1.18 fold enrichment (6-mer frequency, TF over GST control)"
same,binding signal,ETV2,"1.37 fold enrichment (6-mer frequency, TF over GST control)"
same,binding signal,ELF3,"1.19 fold enrichment (6-mer frequency, TF over GST control)"
same,binding signal,ETV1,"1.22 fold enrichment (6-mer frequency, TF over GST control)"

# Source: paper PMC7862700, “An all-to-all approach to the identification of sequence-specific readers for epigenetic DNA modifications on cytosine”
